Screening results: PubChem, National Center for Advancing Translational Sciences (NCATS)
uPA generation = qHTS for Inhibitors of Cell Surface uPA Generation | cell surface uPA generation assay, qHTS | Potency, µM (series often up to 38.3 µM), inactives show at the highest dose activity change, negative = inhibition, most hits filed as inhibitors | hit rate 0.31% among 330,000; active = well fitted inhibition curve with a large enough effect; inconclusive = small, poorly fitted or top-dose-only effect; inactive = no such curve, though single readings can be large or run the other way; tested in mouse RAW 264.7 cells; note: potency is the fitted concentration of half-maximal effect; % is set by controls: 0 for no effect and ±100 for the full control effect; nearly all actives have a fitted effect of over 55% in size
IL2 activator = qHTS of IL-2 Activators. IL-2 activation reporter assay, cell-based qHTS; stimulated with anti-CD3/CD4/CD28 beads; in transgenic mouse T cells. activation, % (series mostly up to about 46 µM). hit rate 0.065% among 360,000. AID 652025, 2013; in the data active = activation above about 50%; inconclusive = mostly about 30% to 49%; note: 0% is about no effect
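Unstimulated transgenic mouse T cells preincubated 60 min with compound, then stimulated with anti-CD3/anti-CD4-coated beads plus anti-CD28 for 18 h at 37 degrees C. IL-2 response read as EGFP and DsRed fluorescence by plate cytometry.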
p53 reactivation = qHTS assay for re-activators of p53 using a Luc reporter; H1299 p53-A138V BP100-luciferase reporter, luminescence, 24 h; Potency, µM (top dose mostly 92.2 µM), inactives show top-dose activity change, positive = activation, usual class: activators; hit rate 0.063% among 320,000; AID 504706, 2011; note: potency is the fitted concentration of half-maximal effect; % of control where 0% means no effect; nearly all actives have a fitted effect of over 45% in size
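H1299 (p53-null), stable ts p53-A138V + BP100-Luc; 1000 cells/well, Opti-MEM/10% FBS; cpd 4 pt, 1:5; 24 h, 37 deg C, 5% CO2; detection reagent 10 min RT; luminescence.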
Epigenetic reg = Quantitative High-Throughput Screen for Regulators of Epigenetic Control | Potency, µM (doses to about 53.9 µM), without a hit: at the highest dose GFP activation, hits mostly activators | murine LDR cells, GFP reporter derepression, 30 h | hit rate 0.2% among 280,000; note: potency is the fitted concentration of half-maximal effect; % of control where 0% means no effect; nearly all actives have a fitted effect of over 60% in size
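Readout is the number of GFP-expressing murine LDR cells, counted by cytometry following washing. Cells were treated with compound for 30 h at 37 C; the stably integrated CMV-GFP locus is normally silent.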
PINK1 modulator = A Quantitative High throughput Screen to Identify Chemical Modulators of PINK1 Expression; PINK1 immunofluorescence, high-content cytometry, 24 h; Potency, µM (titrated, usually from 76.6 µM), for the others: top-dose activation (PINK1 increase), hits mostly activators; hit rate 0.2% among 410,000; AID 624263, 2012; active = well fitted activation curve with a large enough effect; inconclusive = small, poorly fitted or top-dose-only effect; cell line not stated here; note: potency is the fitted concentration of half-maximal effect; % of control where 0% means no effect; nearly all actives have a fitted effect of over 65% in size
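Stable cell line, 250 cells/well, 12 h attachment; compounds pinned at 5 concentrations, 24 h; CCCP control. Fixed with nuclear dye, primary antibodies 12 h at 10 degrees C, secondary plus cell stain; laser-scanning cytometer read.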
miR-21 act = qHTS Assay for Modulators of miRNAs and/orActivators of miR-21; HeLa miR-21 FLuc reporter, luciferase, 48 h; Potency, µM (series often up to 38.3 µM), without a hit: at the top dose activity change, positive = activation, usual class: activators; 340,000 tested, under 10 active; AID 2288, 2010;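 note: % of control where 0% means no effect; miR-21 action dims this reporter so a rising signal means less miR-21 action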
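Luminescence from a firefly luciferase reporter carrying a miR-21 binding site downstream, stably expressed under a CMV promoter in HeLa cells that make miR-21 endogenously, reports miRNA modulation after 48 h compound exposure up to approximately 40uM final.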
Active calls of the source: *; ? = inconclusive; · = no result given; [ ] = dose if it differs, or a comment. Compounds with a hit are over-represented: about 0.62% of the library has one in this group of screens. Unless noted, calls come from the whole dose curve; as a rule, active = well fitted curve in the direction sought with a large enough effect; inconclusive = small, poorly fitted or top-dose-only effect, or another doubt; inactive = no such curve, though single readings can be large; an effect the other way counts as inactive or inconclusive.

SMILES | uPA generation | IL2 activator | p53 reactivation | Epigenetic reg | PINK1 modulator | miR-21 act
CCOC(=O)C1CCCCN1C(=O)c1oc2c(Cl)cc(C)cc2c1C (stereo not drawn) | 2.2% | 0.8 | 1.6% | · | 4.9% | -18.9%
O=C(CCc1nc2ccccc2s1)N1CCOc2ccc(CN3CCc4sccc4C3)cc2C1 | · | · | · | · | 0.5% | ·
O=c1[nH]c2cc3c(cc2cc1CN(Cc1ccco1)C(=S)NCC1CCCO1)OCCO3 (stereo not drawn) | 12.6µM* | -0.9 | -1.0% | -0.1% | 4.6% | -1.7%
O=C(NCc1ccccc1Cl)c1ccc(Nc2nc3ccccc3n3nnnc23)cc1 | · | · | · | 10µM* | -0.4% | -12.3%
COc1ccc2nc(SCC(=O)NC3CCCCC3C)[nH]c2c1 (stereo not drawn) | 8.91µM* | 0.3 | 2.7% | · | 6.0% | ·
CC(NC(=O)c1cccnc1)c1nnc2n1CCN(Cc1ccc(-c3ccccc3Cl)o1)CC2 (stereo not drawn) | · | · | · | · | 2.9% | ·
Cc1ccc(S(=O)(=O)/N=C(/Nc2ccc([N+](=O)[O-])cc2)c2ccccc2)cc1 | 0.8% | 0.3 | -4.7% | · | 8.6% | -3.6%
COc1ccc(-c2cc(C)cc3c2OC(CNC(=O)/C=C/c2ccncc2)C3)nn1 (stereo not drawn) | · | · | · | · | 1.0% | ·
CCCCCCSc1ccc(-c2nc3cc(C)ccn3c2NC2CCCCC2)cc1 | 10.2% | -3.7 | 1.8% | · | 17.8µM* | ·
Cc1cc(C)cc(CC(Cc2nc3ccccc3[nH]2)c2nc3ccccc3[nH]2)c1 (stereo not drawn) | -13.2% | -0.8 | -4.2% | 0.0% | 15.8µM* | ?
COc1ccc(N=C(N)SCc2ccccn2)cc1 | -15.0% | -4.0 | 35.5µM* | 7.2% | 1.3% | -25.8%
CN(C)S(=O)(=O)c1cccc(N=C2NN=C(c3ccccc3)CS2)c1 | -7.4% | -0.5 | ? | 2.0% | 31.6µM* | ?
CCC(C)Sc1ccc(-c2nc3cnccn3c2NC2CCCCC2)cc1 (stereo not drawn) | 18.1% | -0.8 | -23.9% | · | -1.9% | ·
C/C(=N\Nc1nc(C)cc(-c2ccccc2)n1)c1ccc(C)o1 | 3.5% | 0.3 | 0.6% | -0.9% | 0.1% | 11.4%
CCOc1ccc(NC(=O)c2ccc(F)c(S(=O)(=O)N(CC)Cc3ccccc3)c2)cc1 | · | · | · | 0.6% | 1.1% | 21.1%
CC(C)NC(=O)COC(=O)c1ccccc1OCC(=O)Nc1ccc(Br)cc1 | · | · | · | · | 0.0% | ·
Cc1c(C(=O)N2CC3CCC2C3)sc2ncnc(NCc3ccco3)c12 (stereo not drawn) | · | · | · | · | 0.0% | ·
Cc1cnc(C)c(-c2cccc3c2OC(CNC(=O)/C=C/c2ccc(F)c(F)c2)C3)n1 (stereo not drawn) | · | · | · | · | 5.9% | ·
Cc1ccc(S(=O)(=O)N2CCN(c3ccc(C(F)(F)F)cc3[N+](=O)[O-])CC2)cc1 | 2.1% | -4.2 | -15.7% | 0.0% | -0.1% | 13.5%
CCN(Cc1ccccc1)S(=O)(=O)c1cc(C(=O)Nc2cc(Cl)cc(Cl)c2)ccc1F | · | · | · | 0.6% | 44.7µM* | ?
N#CC1(c2ccc(NC(=O)c3ccccc3)cc2)CCCC1 | · | · | 32.7% | -1.4% | · | -42.8%
CCCSc1nnc(NC(=O)Nc2ccc(F)cc2)s1 | -10.1% | 2.4 | 21.8% | 3.5% | 14.1µM* | -6.5%
CCC(O)CNC(=O)NC(=C(Cl)Cl)c1ccc(C)c(F)c1 (stereo not drawn) | 10µM* | 0.0 | ? | 0.0% | -0.6% | 16.5%
COc1ccc2nc(NS(=O)(=O)c3ccc(C)cc3)c(Nc3cc(Cl)ccc3OC)nc2c1 | · | · | · | 25.1µM* | 4.2% | 2.6%
CCOc1ccc(Br)cc1C1=NN(C(C)=O)C(c2ccc([N+](=O)[O-])s2)O1 (stereo not drawn) | 6.31µM* | -2.8 | -15.7% | · | -1.8% | 26.6%
SMILES | uPA generation | IL2 activator | p53 reactivation | Epigenetic reg | PINK1 modulator | miR-21 act
Cc1cc(C(=O)NCCCn2ccnc2)cs1 | 2.2% | -1.5 | -5.5% | -1.1% | 10µM* | -3.7%
COC(=O)c1ccccc1SC(CC(=O)c1ccccc1)c1ccc(F)cc1 (stereo not drawn) | -0.6% | -0.9 | ? | 22.4µM* | -3.4% | -8.4%
COc1ccc(/C(O)=C/c2nc3ccccc3n(-c3ccccc3)c2=O)cc1 | -2.1% | 0.5 | -1.1% | 25.1µM* | ? | -5.8%
O=C(COC(=O)C1(c2ccccc2F)CCCC1)NCc1ccc2c(c1)OCO2 | 10.4% | 64.7* | 9.6% | 0.0% | 2.4% | -2.7%
COc1ccc(NC(=O)c2ccc(NC(=O)C(C)C)cc2)c([N+](=O)[O-])c1 | 2.5% | 10.7 | 3.9% | 14.1µM* | ? | -4.9%
Cc1cccc(N(C(=O)c2nsc(Cl)c2Cl)C(C(=O)NC2CCCC2)c2ccc(O)cc2)c1C (stereo not drawn) | 0.6% | -0.5 | 6.1% | 0.9% | 44.7µM* | 23.9%
COc1ccc(-c2cc(C(=O)N3CCOCC3)c3ccccc3n2)cc1OC | -5.0% | -0.4 | -2.2% | · | -0.2% | ·
CCN(CC)CCNC(=O)c1cnn(-c2nccc(-c3cc4ccccc4o3)n2)c1C | · | · | · | · | -0.4% | ·
CCOc1ccc(/C=C/C(=O)Nc2ccc(OC)cc2[N+](=O)[O-])cc1 | 7.4% | 114.0* | 1.5% | ? | ? | -5.9%
COc1ccc(O)cc1 | 6.31µM* | -0.5 | -6.4% | · | -0.8% | ·
O=C(Nc1ccc2c(c1)OCCO2)c1ccccn1 | 3.55µM* | 3.4 | -7.0% | -2.6% | 3.6% | 10.5%
Cc1cccc(/C=C/C(=O)c2ccc([N+](=O)[O-])o2)c1 | 7.08µM* | -0.6 | -28.1% | · | 7.0% | ·
O=C(C[n+]1cccc(I)c1)c1ccc(F)cc1 | · | · | · | · | -0.5% | ·
C/C(=N\Nc1nc(C)cc(-c2ccccc2)n1)c1ccccc1 | -4.7% | -1.2 | -5.8% | · | 2.1% | 1.7%
COc1ccc(/C=C/C(=O)NCC2Cc3cccc(-c4nc(C)cnc4C)c3O2)cc1OC (stereo not drawn) | · | · | · | · | 1.2% | ·
CC1CCN(c2nnc(-c3cccs3)c3ccccc23)CC1 | -0.4% | -0.1 | ? | 1.0% | 21.5% | -43.3%
COc1ccc(-c2ccnc(-n3ncc(C(=O)NCc4cccnc4)c3C3CC3)n2)cc1F | · | · | · | · | 1.1% | ·
CCc1noc(C)c1C(=O)N1CCOc2ccc(CN3CCCC(C(=O)c4cccnc4)C3)cc2C1 (stereo not drawn) | · | · | · | · | -0.6% | ·
Cc1ccc(CC(Cc2nc3ccccc3[nH]2)c2nc3ccccc3[nH]2)cc1 (stereo not drawn) | · | · | · | -0.3% | · | ·
Cc1ccc(S(=O)(=O)/N=C(/Nc2ccc([N+](=O)[O-])cc2[N+](=O)[O-])c2ccccc2)cc1 | -4.6% | -2.4 | 4.6% | · | 35.5µM* | ·
